Rows were chosen to be rich in hits. Some 1.8% of all compounds tested hit in one or more screens of this group.
PME-1 inh: blocks human protein phosphatase methylesterase 1; AID 2130; actives 0.53% (n = 320,000); recombinant PME-1, FP-Rh probe fluorescence polarization; inhibition, % at 5.9 µM;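 active = inhibition above the campaign mean of all compounds plus 3 SD, cut at about 26% in these data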;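 note: competitive labeling of PME-1 active site by serine hydrolase directed probe; 0% = PME-1 with DMSO and 100% = wells lacking PME-1 enzyme; inhibitors block probe labeling so polarization falls and inhibition rises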
Target sequence (Q9Y570 whole entry, looked up): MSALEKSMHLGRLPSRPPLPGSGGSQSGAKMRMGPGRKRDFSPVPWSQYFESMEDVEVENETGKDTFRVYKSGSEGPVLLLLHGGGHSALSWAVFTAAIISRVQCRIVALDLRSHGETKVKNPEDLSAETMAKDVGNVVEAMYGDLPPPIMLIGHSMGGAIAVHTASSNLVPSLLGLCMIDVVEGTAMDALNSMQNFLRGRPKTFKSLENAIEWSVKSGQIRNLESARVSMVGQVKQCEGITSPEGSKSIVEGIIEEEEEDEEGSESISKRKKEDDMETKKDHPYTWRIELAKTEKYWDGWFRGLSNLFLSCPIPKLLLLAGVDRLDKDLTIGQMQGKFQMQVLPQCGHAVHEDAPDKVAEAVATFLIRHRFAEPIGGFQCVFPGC
GSTO1 counter: GSTO1 inhibition, counter-screen for RBBP9 inhibitors; inhibition, % at 5.96 µM; P78417; AID 1974; recombinant GSTO1, activity-based probe fluorescence polarization; actives 1.1% (n = 300,000);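 active = inhibition above the campaign mean inhibition plus 3 SD, cut at about 35% in these data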;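 note: 0% = GSTO1-1 with DMSO and 100% = wells lacking GSTO1-1 enzyme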
Target sequence (P78417 whole entry, looked up): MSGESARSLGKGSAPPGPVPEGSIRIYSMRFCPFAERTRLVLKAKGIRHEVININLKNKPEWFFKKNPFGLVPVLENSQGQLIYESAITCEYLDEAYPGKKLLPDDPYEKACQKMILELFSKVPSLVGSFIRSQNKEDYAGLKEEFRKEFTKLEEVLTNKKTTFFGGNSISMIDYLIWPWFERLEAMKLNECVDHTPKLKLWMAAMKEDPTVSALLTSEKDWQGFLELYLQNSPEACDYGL
PAD4 inh: blocks human protein arginine deiminase 4; recombinant PAD4, RCA probe fluorescence polarization; actives 0.41% (n = 330,000); inhibition, % at 6.36 µM;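 active = percent inhibition above a cutoff equal to the mean of all tested compounds plus 3 SD, cut at about 15% in these data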;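 note: 0% = PAD4 with RCA probe and DMSO and 100% = probe without PAD4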
LYPLA2 inh: LYPLA2 (human) inhibition in PME1 counter-screen; actives 0.38% (n = 320,000); recombinant LYPLA2, FP-Rh probe fluorescence polarization; inhibition, % at 5.9 µM;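 active = inhibition above the screen-wide mean plus 3 SD, limit set per campaign, cut at about 26% in these data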;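 note: 0% = LYPLA2 with DMSO and 100% = wells lacking LYPLA2 enzyme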
LYPLA1 inh: blocks human lysophospholipase 1, a PME1 counter-screen; O75608; recombinant LYPLA1, FP-Rh probe fluorescence polarization; inhibition, % at 5.9 µM; actives 0.16% (n = 320,000); AID 2174;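 active = inhibition above the mean of all tested compounds plus 3 SD, set per campaign, cut at about 14% in these data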;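 note: inhibitors block serine hydrolase probe labeling of LYPLA1 so polarization falls; 0% = enzyme with DMSO and 100% = wells lacking LYPLA1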
Fam108B inh: blocks mouse Fam108B hydrolase in RBBP9 counter-screen. inhibition, % at 9.51 µM. actives 0.33% (n = 300,000). AID 1947. recombinant Fam108B, FP-Rh probe fluorescence polarization;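 active = inhibition above the screen mean inhibition plus 3 SD, computed separately per campaign, cut at about 18% in these data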;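 note: inhibitors lower polarization as less probe binds the enzyme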
GSTO1 inh conf: GSTO1 (human) inhibition, confirmation; inhibition, % at 5.96 µM; shares compounds with GSTO1 counter; actives 54% (n = 2,400); recombinant GSTO1, probe fluorescence polarization; AID 2176;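 active = inhibition above the primary screen's cutoff, its mean inhibition plus 3 SD, cut at about 35% in these data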;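 note: loss of polarization as inhibitors block binding of rhodamine sulfonate ester activity probe; 0% = GSTO1 with DMSO and 100% = wells lacking GSTO1 enzyme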
GSTO1 recomb ABPP: inhibitors of recombinant human GSTO1; shares compounds with GSTO1 counter; inhibition, % at 1 µM; actives 30% (n = 130); gel ABPP SE-Rh probe fluorescence;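 active = inhibition of the enzyme GSTO1 above about 75%, limit read from the data; inactive = inhibition below that limit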
Numbers without * were called inactive; · = not tested or not shown.

SMILES	PME-1 inh	GSTO1 counter	PAD4 inh	LYPLA2 inh	LYPLA1 inh	Fam108B inh	GSTO1 inh conf	others
O=c1[nH]c2ccccc2c2oc(CCl)nc12	-8	87*	-2	-2	1	-1	99*	GSTO1 recomb ABPP=69
COc1cccc2sc3cc(NCc4ccc(C)o4)ccc3c(=O)c12	·	·	-3	·	·	·	·
O=C1/C(=N\S(=O)(=O)c2cccs2)C([n+]2ccccc2)=C([O-])c2ccccc21	-2	92*	12	3	-3	9	86*
C=CCN(c1ccccc1)S(=O)(=O)c1cccc(C(=O)NCC(c2cccs2)N2CCOCC2)c1 (stereo not drawn)	0	11	1	5	3	2	·
CN(Cc1ccc(Cl)s1)C(=O)CCl	-4	92*	3	7	8	3	104*	GSTO1 recomb ABPP=70
O=C(Cc1ccsc1)NNC(=O)c1ccccc1O	-2	38*	8	7	2	2	6
Oc1ccc(-c2csc(-c3ccccc3)n2)cc1O	-17	39*	1	-6	-11	4	2
COCC(C)NC(=O)c1cc(-c2ccc(OC)c(OC)c2)on1 (stereo not drawn)	-3	53*	-1	5	-1	2	4
Cc1ccc(O)c(N=CC2=C(O)c3ccccc3C2=O)c1	34*	68*	4	-4	0	16	26
COCCn1c(N)c(N(Cc2ccccc2)C(=O)C2CCCC2)c(=O)[nH]c1=O	-9	-9	-4	1	2	-6	·
CN1CCC(=C2c3ccccc3C(O)c3ccccc32)CC1 (stereo not drawn)	-1	-4	-2	-5	2	3	·
Cc1c(C(=O)Nc2nc(-c3ccccn3)cs2)oc2ccccc12	-20	·	0	-10	-12	·	·
COc1cc(/C=N/N2CCN(Cc3ccc(Cl)cc3)CC2)ccc1OC(C)=O	-8	3	-7	12	4	0	·
O=[N+]([O-])c1ccc(/C=[N+](\[O-])[C@@H]2CCCC[C@@H]2/[N+]([O-])=C/c2ccc([N+](=O)[O-])o2)o1	-2	40*	-11	3	4	4	18
CN(C)c1nc(Cl)nc(N(C#N)CCOc2ccccc2)n1	0	44*	-1	5	-2	-1	69*
CCOC(CNc1ncnc2c1cnn2C)OCC	5	-2	-4	4	1	1	·
Cc1ccccc1NC(=O)Cc1nc(CCl)cs1	-6	93*	-1	-1	-3	2	95*	GSTO1 recomb ABPP=74
CN(Cc1ccccc1OCCO)CC1CCCN(CCc2ccc(Cl)cc2)C1 (stereo not drawn)	5	11	-2	-2	0	0	·
COC(=O)c1ccccc1NC(=O)COC(=O)CSc1nnc(N)s1	-1	45*	-5	-2	-3	-3	32
Cc1nc2sc(C(c3ccco3)N3CCN(c4ccccc4F)CC3)c(O)n2n1 (stereo not drawn)	2	-3	2	-2	-1	-2	·
CCN(CC)CCCNC1=C(Cl)C(=O)c2ccccc2C1=O	0	66*	-10	5	-3	3	47*
Cc1ccsc1C(=O)NCCc1ccc(S(N)(=O)=O)cc1	-3	4	-1	-5	-3	-3	·
N#Cc1ccc(OCC(=O)OCC(=O)NCCC2=CCCCC2)cc1	0	1	-7	1	4	-5	·
Clc1cccc(Cl)c1C1Nc2cccc3cccc(c23)N1	8	47*	2	2	0	6	9
COc1ccccc1NC(=O)c1sc2nc(C)cc(C)c2c1N	4	10	-1	3	3	1	·
SMILES	PME-1 inh	GSTO1 counter	PAD4 inh	LYPLA2 inh	LYPLA1 inh	Fam108B inh	GSTO1 inh conf	others
O=C(Nc1nc(-c2ccccn2)cs1)c1cc2ccccc2o1	-21	48*	-6	-4	-4	-6	39*
CCOC(=O)c1c(C)n(-c2ccc(C)cc2)c2c(C(C(C)=O)C(=O)O)c(Br)c(O)c(O)c12 (stereo not drawn)	-1	64*	-1	-3	-1	15	8
COC(=O)CCC(=O)OC1(C)C(=O)C2=CN(C(CO)CO)C(c3ccc(OC)cc3)=CC2=C(Br)C1=O (stereo not drawn)	1	49*	-2	-2	0	3	51*
CCOC(=O)C1=C(C)c2ccccc2N(S(=O)(=O)C(F)(F)F)C1C(=O)OCC (stereo not drawn)	·	·	3	·	·	·	·
COc1ccc2sc(N(CCN(C)C)C(=O)c3ccc4ccccc4c3)nc2c1	6	0	4	11	-2	0	·
CC(=O)c1cc2c(cc1NC(=O)c1cccc(S(=O)(=O)N3CCN(C)CC3)c1)OCO2	1	61*	-15	-2	-1	7	22
C[C@@H]1C(c2cccc(Cl)c2)=NN(c2ccc(Br)cc2)[C@H]1C(=O)N1CCOC1=O	·	·	1	·	·	·	·
O=C(NCc1ccc2c(c1)OCO2)c1cccc(C(=O)NCc2ccc3c(c2)OCO3)c1	-4	1	-2	5	-4	-1	·
CCc1cc(=O)oc2cc(OC(C)=O)cc(OC(C)=O)c12	8	47*	1	7	1	-2	3
CCN1CCN(C(c2cccs2)C(C)NC(=O)C(=O)N2CCCCC2)CC1 (stereo not drawn)	0	1	0	-4	-4	0	·
COc1cc(OC)c(OC)cc1/C=N/Nc1nc2ccccc2[nH]1	-19	8	3	-2	1	11	·
Cc1ccccc1NC(=O)CSc1nnc(-c2ccco2)c(-c2ccco2)n1	6	55*	-8	-1	-5	7	18
CCCCCCC(=O)N(O)C1CC(=O)N(c2ccc(Br)cc2)C1=O (stereo not drawn)	-10	-6	-7	-8	-5	0	·
CC(C)(c1ccccc1)c1ccc(OCC2CO2)cc1 (stereo not drawn)	4	94*	3	-4	-1	-1	91*	GSTO1 recomb ABPP=63
N#C/C(=C(/O)c1ccc(Cl)cc1)c1nc2ccccc2[nH]1	-3	4	-4	0	0	0	·
O=C(Nn1cnc2ccccc2c1=O)c1c(F)cccc1F	0	2	-3	-1	-1	-5	·
COc1cc(-c2nnc(SCC(=O)c3ccc(C)cc3)o2)cc(OC)c1OC	-1	38*	2	-1	-5	-4	27
CC(Oc1ccccc1)C(=O)N=Nc1c(O)[nH]c2ccc([N+](=O)[O-])cc12 (stereo not drawn)	-6	61*	-13	5	3	-1	74*
COc1cc(NC(=O)c2sc3ncn(CC(=O)N4CCCCC4)c(=O)c3c2C)cc(OC)c1OC	-5	-7	-1	0	-2	1	·
CCCCn1c(NC(=O)c2ccc(Br)o2)c(S(=O)(=O)c2ccccc2)c2nc3ccccc3nc21	5	58*	-12	-2	-3	8	67*
CCC1COCCS(=O)(=O)N1Cc1ccc(F)cc1 (stereo not drawn)	-4	14	-2	3	-2	3	·

Screens deposited in PubChem BioAssay by The Scripps Research Institute Molecular Screening Center.
